Inhibition data for 39 compounds are collected here from ChEMBL document CHEMBL1157539, “Thousands of chemical starting points for antimalarial lead identification” (Nature, 2010).

Broadly, the Inhibition is the change of the read-out against control, counted positive when it falls. A low value points to a weak effect.

The first assay has as its system Plasmodium falciparum. Briefly: GSK_TCMDC: Inhibition of Plasmodium falciparum 3D7 in whole red blood cells, using parasite LDH activity as an index of growth. Test compounds present at 2uM. It counts as functional.
`CCOC(=O)c1ccc(NC(=O)N[C@@H](Cc2ccccc2)C(=O)NC2CCN(Cc3ccc(OCCCN(C)C)cc3)C2)cc1` (stereo not given in full): the Inhibition stood at 91%. Still for that read-out and setting: for `Cc1cccc2nc(-c3ccc(-c4cccc(CNCc5ccccc5)c4)cc3)[nH]c12.O=C(O)C(F)(F)F` the value was 100%. The compound `COc1ccccc1-c1ccc(C(=O)NCC2CCCN(Cc3cccc(C(F)(F)F)c3)C2)s1.O=C(O)C(F)(F)F` (stereo not given) registered an Inhibition of 81%. Still for that read-out and setting: to `COc1cccc(C(=O)C2CC2CN(C)CC(O)c2cc(C)c(OC)cc2C)c1.O=C(O)C(F)(F)F` (stereo not given) belongs 88%; to `O=C(N[C@H]1CCCC[C@H]1C(=O)O)c1ccccc1`, 95%. On the same count and under the same terms, for `NC(=O)c1cc2nc(Nc3ccc(F)cc3)nc(NC3CCC3)c2[nH]1.O=CO` the value was 100%; for `O=C(N[C@H]1CCN(Cc2ccc(OCCN3CCNCC3)c3ccccc23)C1)c1ccc(Cl)c(Cl)c1.O=C(O)C(F)(F)F`, 100%; for `CO/C(=C\C=C\c1cc2cc(Cl)c(Cl)cc2[nH]1)C(=O)NCCCN1CCC(c2ccccc2)CC1`, 100%. `CCC[C@@H]([C@@H](CC1CCCCC1)C(=O)N[C@H](C(=O)Nc1ccccn1)[C@H](C)CC)N(O)C=O` had an Inhibition of 96%. Regarding `O=C(/C=C/c1ccc(Cl)c(Cl)c1)NCCCCCN1CCC(NC(=O)Nc2cccc(Cl)c2F)CC1`, the Inhibition was 100%. The same measure, in the same setting: for `COc1ccc2nccc([C@@H](O)CN3CCC(NCc4ccc5c(n4)NC(=O)CS5)C(F)C3)c2c1.Cl` (stereo not given in full) the value was 89%; for `O=C(NCCN1CCC(c2ncc(-c3ccccc3)o2)CC1)c1ccc(NC(=O)c2ccc(Cl)cc2)cc1`, 100%; for `CCn1c(C)cc(C=C2SC(=Nc3ccccc3)NC2=O)c1C`, 90%. Still for that read-out and setting: to `COc1ccc(Nc2nc(C)cc(NC3CCCC3)n2)cc1` belongs 98%; to `N#Cc1ccc(N2CCN(Cc3cccc(-c4ccc(-c5nc6cc(C(F)(F)F)ccc6[nH]5)s4)c3)CC2)nc1.O=C(O)C(F)(F)F`, 96%. For the compound `CCn1cnc2c(N3CCCS3(=O)=O)cc(C(=O)N[C@@H](Cc3ccccc3)[C@H](O)CNC(C)(C)c3cccc(C(F)(F)F)c3)cc21`, the Inhibition was 99%.

`Cc1cccc2nc(-c3ccc(-c4cccc(CN5CCN(CC6CCCN(C)C6)CC5)c4)s3)[nH]c12.O=C(O)C(F)(F)F` (stereo not given) came in with an Inhibition of 100%.

Consider `Cc1cc(N[C@@H](CC(C)C)C(=O)NC2CCCC2)nc(NCC2CCCCC2)n1.O=C(O)C(F)(F)F`, for which the Inhibition came to 100%. As for `CNCCNCc1ccc(-c2cccc(-c3nc4cc(C(F)(F)F)ccc4[nH]3)c2)cc1.O=C(O)C(F)(F)F`, the Inhibition turned out to be 98%. `COc1ccc(N2CCc3c(-c4cccc5cnccc45)cc(C)nc32)c(C)c1` returned an Inhibition of 96%.

Compound `CN1CCN(CCCN(Cc2csc(-c3ccc(CNCc4ccccc4)cc3)n2)S(=O)(=O)c2cccc3cccnc23)CC1.O=C(O)C(F)(F)F` returned an Inhibition of 89%. Take `Cc1cc(-c2cccc(CNCc3ccccc3)c2)ccc1S(=O)(=O)NCCN1CCCC1.O=C(O)C(F)(F)F`: the Inhibition amounted to 98%. Take `NS(=O)(=O)NCCCN1CCN(c2ccccc2)CC1`: the Inhibition is 90%. Still for that read-out and setting: to `NC(=O)c1sc(-n2cnc3ccccc32)cc1OCc1ccccc1[N+](=O)[O-]` belongs 99%; to `COc1ccc(CCNCCCCCCNCCc2ccccc2Cl)cc1OC.Cl`, 96%. For the compound `COc1cccc(Nc2nc(C)cc(NC3CCN(Cc4ccccc4)CC3)n2)c1`, the Inhibition worked out at 100%.

The test system of the next assay is Plasmodium falciparum. Briefly: GSK_TCMDC: Inhibition of Plasmodium falciparum Dd2 in whole red blood cells, using parasite LDH activity as an index of growth. Test compounds present at 2uM. It counts as functional.
As for `CC(=O)Nc1nc(C(=O)Nc2cccc(-c3cccc(-c4nc5ccccc5[nH]4)c3)c2)cs1`, the Inhibition came out at 82%. `Cc1cc(N[C@@H](Cc2ccccc2)C(=O)NCc2cccs2)nc(NCC2CCCCC2)n1.O=C(O)C(F)(F)F` came in with an Inhibition of 92%. In turn, `CCCNCc1ccc(-c2ccc(CN(CC3CCCO3)C(=O)C3CC(=O)c4ccccc43)cc2)nc1.O=C(O)C(F)(F)F` (stereo not given) displayed an Inhibition of 65%. As to `COc1ccc(NC(=O)c2ccc(Br)c(C)c2)cc1N1CCN(Cc2ccccc2)CC1.O=C(O)C(=O)O`, the Inhibition was 3%. Consider `Cn1cncc1C(=O)Nc1cccc(-c2cccc(-c3nc4cc(C(F)(F)F)ccc4[nH]3)c2)c1`, for which the Inhibition is recorded as 99%. `CCN(CCNC(=O)Cn1c(C)cc2cc([N+](=O)[O-])ccc21)c1cccc(C)c1` yielded an Inhibition of 95%. Same read-out and setting: to `O=C(Nc1cccc(-c2ccc(CN3CCCC3)cc2)c1)c1cccc(F)c1.O=C(O)C(F)(F)F` belongs 17%; to `O=C(O)C(F)(F)F.O=c1[nH]c2ccc(Nc3nccc(NCCc4ccccc4)n3)cc2[nH]1`, 6%; to `Cc1ccnc2nc(C(=O)Nc3cc(C(F)(F)F)ccc3N3CCCCC3)nn12`, 94%. Still for that read-out and setting: for `COc1cc(C(=O)Nc2cccc(-c3cn4cccc(C)c4n3)c2)cc(OC)c1OC` the value was 77%; for `Clc1ccc2c(NCc3ccccn3)ccnc2c1`, 99%.

Consider `COc1ccc2nccc([C@@H](O)CN3CCC(NCCOc4c(C)cccc4F)CC3)c2c1.O=C(O)C(=O)O`, for which the Inhibition turned out to be 95%. Still for that read-out and setting: to `CC(C)c1ccc(CN2CCCCC(NC(=O)c3cc(-c4ccccc4Cl)cs3)C2)cc1.O=C(O)C(F)(F)F` (stereo not given) belongs 64%; to `CCOC(=O)c1ccc(NC(=O)N[C@@H](Cc2ccccc2)C(=O)NC2CCN(Cc3ccc(OCCCN(C)C)cc3)C2)cc1` (stereo not given in full), 8%; to `Cc1cccc2nc(-c3ccc(-c4cccc(CNCc5ccccc5)c4)cc3)[nH]c12.O=C(O)C(F)(F)F`, 52%. On the same count and under the same terms, to `COc1ccccc1-c1ccc(C(=O)NCC2CCCN(Cc3cccc(C(F)(F)F)c3)C2)s1.O=C(O)C(F)(F)F` (stereo not given) belongs 37%. On the same count and under the same terms, for `COc1cccc(C(=O)C2CC2CN(C)CC(O)c2cc(C)c(OC)cc2C)c1.O=C(O)C(F)(F)F` (stereo not given) the value was 73%. In the case of `O=C(N[C@H]1CCCC[C@H]1C(=O)O)c1ccccc1`, the Inhibition was 3%.

For the compound `NC(=O)c1cc2nc(Nc3ccc(F)cc3)nc(NC3CCC3)c2[nH]1.O=CO`, the Inhibition turned out to be 100%. As to `O=C(N[C@H]1CCN(Cc2ccc(OCCN3CCNCC3)c3ccccc23)C1)c1ccc(Cl)c(Cl)c1.O=C(O)C(F)(F)F`, the Inhibition was 99%. Same read-out and setting: for `CO/C(=C\C=C\c1cc2cc(Cl)c(Cl)cc2[nH]1)C(=O)NCCCN1CCC(c2ccccc2)CC1` the value was 92%; for `CCC[C@@H]([C@@H](CC1CCCCC1)C(=O)N[C@H](C(=O)Nc1ccccn1)[C@H](C)CC)N(O)C=O`, 87%; for `O=C(/C=C/c1ccc(Cl)c(Cl)c1)NCCCCCN1CCC(NC(=O)Nc2cccc(Cl)c2F)CC1`, 30%.

With `COc1ccc2nccc([C@@H](O)CN3CCC(NCc4ccc5c(n4)NC(=O)CS5)C(F)C3)c2c1.Cl` (stereo not given in full), the Inhibition was 88%. On the same count and under the same terms, for `O=C(NCCN1CCC(c2ncc(-c3ccccc3)o2)CC1)c1ccc(NC(=O)c2ccc(Cl)cc2)cc1` the value was 80%; for `CCn1c(C)cc(C=C2SC(=Nc3ccccc3)NC2=O)c1C`, 87%; for `COc1ccc(Nc2nc(C)cc(NC3CCCC3)n2)cc1`, 59%.

The compound `N#Cc1ccc(N2CCN(Cc3cccc(-c4ccc(-c5nc6cc(C(F)(F)F)ccc6[nH]5)s4)c3)CC2)nc1.O=C(O)C(F)(F)F` gave an Inhibition of 52%. Take `CCn1cnc2c(N3CCCS3(=O)=O)cc(C(=O)N[C@@H](Cc3ccccc3)[C@H](O)CNC(C)(C)c3cccc(C(F)(F)F)c3)cc21`: the Inhibition stood at 97%.

`Cc1cccc2nc(-c3ccc(-c4cccc(CN5CCN(CC6CCCN(C)C6)CC5)c4)s3)[nH]c12.O=C(O)C(F)(F)F` (stereo not given) returned an Inhibition of 99%. In turn, `Cc1cc(N[C@@H](CC(C)C)C(=O)NC2CCCC2)nc(NCC2CCCCC2)n1.O=C(O)C(F)(F)F` came in with an Inhibition of 88%. For the compound `CNCCNCc1ccc(-c2cccc(-c3nc4cc(C(F)(F)F)ccc4[nH]3)c2)cc1.O=C(O)C(F)(F)F`, the Inhibition is recorded as 77%.

As for `COc1ccc(N2CCc3c(-c4cccc5cnccc45)cc(C)nc32)c(C)c1`, the Inhibition is 0%. Same read-out and setting: for `CN1CCN(CCCN(Cc2csc(-c3ccc(CNCc4ccccc4)cc3)n2)S(=O)(=O)c2cccc3cccnc23)CC1.O=C(O)C(F)(F)F` the value was 32%; for `Cc1cc(-c2cccc(CNCc3ccccc3)c2)ccc1S(=O)(=O)NCCN1CCCC1.O=C(O)C(F)(F)F`, 58%. `NS(=O)(=O)NCCCN1CCN(c2ccccc2)CC1` had an Inhibition of 73%. As to `NC(=O)c1sc(-n2cnc3ccccc32)cc1OCc1ccccc1[N+](=O)[O-]`, the Inhibition was found to be 46%. As to `COc1ccc(CCNCCCCCCNCCc2ccccc2Cl)cc1OC.Cl`, the Inhibition stood at 3%. Same read-out and setting: for `COc1cccc(Nc2nc(C)cc(NC3CCN(Cc4ccccc4)CC3)n2)c1` the value was 46%.
